Our source for the growth values is PubChem BioAssay (NCI).

Structures are written as SMILES. About 83,000 compounds went through this panel and 20% of them were active in at least one assay; those are over-represented in the sample as a whole.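 Assay: single dose, 48 h. Readout: percent growth (0 = no net growth; negative = cell death). Active: <10.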 Values without a mark were called inactive. The source made the active and inactive calls.

Test systems include SR leukemia; RPMI-8226 leukemia; OVCAR-8 ovarian; OVCAR-5 ovarian; OVCAR-4 ovarian; SK-OV-3 ovarian; IGROV1 ovarian; OVCAR-3 ovarian; HS 578T breast; NCI/ADR-RES ovarian; BT-549 breast; MDA-MB-435 melanoma; SW-620 colon; MCF7 breast; HCT-116 colon; HCC-2998 colon; KM12 colon; T-47D breast.
Holding throughout (test): NCI-60 one-dose screen, 48 h (100 = growth as untreated, 0 = no growth, -100 = all killed)
Common to all, as to settings: 10 µM unless noted

Take `CCOC(=O)c1[nH]cc2c1CCc1sc(Nc3ccccn3)nc1-2`: the growth was 56.8% in the test with SR leukemia; 45% in the test on RPMI-8226 leukemia; 83.1% in the test with OVCAR-8 ovarian; 109% with OVCAR-5 ovarian; 72.7% with OVCAR-4 ovarian; 100% in the test on SK-OV-3 ovarian. Moreover, the growth in the test on IGROV1 ovarian is 97.6%; in the test with OVCAR-3 ovarian, 82.2%; in the test with HS 578T breast, 95.6%; in the test on NCI/ADR-RES ovarian, 72.5%; in the test on BT-549 breast, 79.4%; in the test on MDA-MB-435 melanoma it was 86.2%. Besides, the growth with SW-620 colon was 103%; with MCF7 breast, 57.1%; in the test on HCT-116 colon, 75.7%; with HCC-2998 colon, 94.6%; in the test with KM12 colon, 64.3%.

On to `c1cc(OCCN2CCCC2)ccc1CNc1ccc2nc(CCC3CCCCC3)[nH]c2c1`, for which the growth with SR leukemia was 7.84% (active); in the test on RPMI-8226 leukemia, -8.82% (active); in the test with OVCAR-8 ovarian it was 43%; in the test on OVCAR-5 ovarian, 67.5%; with OVCAR-4 ovarian it was 56.7%; in the test on SK-OV-3 ovarian it was 99.3%. In addition, the growth with IGROV1 ovarian is 46.3%; in the test on OVCAR-3 ovarian, 49.6%; with HS 578T breast, 44.1%; in the test with T-47D breast it was -11.5% (active); with BT-549 breast, 82.5%; with MDA-MB-435 melanoma, -50.7% (active). Besides, the growth is 8.87% (active) in the test with SW-620 colon; 3.44% (active) in the test on MCF7 breast; 15.3% in the test with HCT-116 colon; 19.7% in the test with HCC-2998 colon; 52.5% in the test with KM12 colon.

As for `COc1cc2c(c(OC)c1OC)CCC(c1cccc(C(=O)Nc3ccc(Br)cc3)c1)O2` (centres undefined), the growth is 27.7% in the test on SR leukemia; 40.5% in the test on RPMI-8226 leukemia; 71.8% with OVCAR-8 ovarian; 68.4% with OVCAR-5 ovarian; 63.8% in the test on OVCAR-4 ovarian; 72.7% with SK-OV-3 ovarian. Also, the growth in the test on IGROV1 ovarian is 61.2%; in the test on OVCAR-3 ovarian it was 78.8%; in the test with HS 578T breast, 78.5%; in the test on T-47D breast, 28.9%; in the test on BT-549 breast, 69%; in the test on MDA-MB-435 melanoma it was 81.9%. Also, the growth in the test on SW-620 colon is 88.7%; in the test with MCF7 breast it was 67.1%; in the test on HCC-2998 colon, 71.5%; with KM12 colon it was 65.2%.

Take `c1ccc2cc(Cn3cc(CSc4nc5ccccc5s4)nn3)ccc2c1`: the growth was 103% in the test with SR leukemia; 95.7% in the test with RPMI-8226 leukemia; 90.7% in the test with OVCAR-8 ovarian; 99.7% in the test on OVCAR-5 ovarian; 98.1% with OVCAR-4 ovarian; 93.3% with SK-OV-3 ovarian. Moreover, the growth in the test on IGROV1 ovarian is 93.9%; in the test on OVCAR-3 ovarian it was 103%; with HS 578T breast, 87.1%; in the test with NCI/ADR-RES ovarian, 96.9%; in the test on BT-549 breast it was 96.3%; in the test on MDA-MB-435 melanoma it was 105%. The growth is 94.5% in the test on SW-620 colon; 91.7% in the test with MCF7 breast; 96.3% in the test with HCT-116 colon; 102% in the test on HCC-2998 colon; 100% with KM12 colon.

On to `Cc1ccc(-c2nc(SCC(=O)N3CCN(c4cc5c(cc4F)c(=O)c(C(=O)O)cn5C4CC4)CC3)nc(Cl)c2C#N)cc1`, for which the growth in the test on SR leukemia is 103%; with RPMI-8226 leukemia it was 104%; with OVCAR-8 ovarian, 106%; in the test on OVCAR-5 ovarian it was 96.4%; with OVCAR-4 ovarian, 108%; with SK-OV-3 ovarian, 89.2%. In addition, the growth in the test with IGROV1 ovarian is 97.4%; in the test with OVCAR-3 ovarian it was 109%; with HS 578T breast it was 104%; in the test on T-47D breast, 91.1%; in the test on BT-549 breast, 103%; in the test on MDA-MB-435 melanoma, 106%. Also, the growth is 103% in the test on SW-620 colon; 94.9% in the test on MCF7 breast; 101% in the test with HCT-116 colon; 98.8% in the test with HCC-2998 colon; 102% with KM12 colon.

Take `C#Cc1cccc(NC(=O)C2CCCCN2C(=O)CCl)c1` (centres undefined): the growth is 2.64% [8.25 µM] (active) in the test with SR leukemia; -38.4% [8.25 µM] (active) in the test with RPMI-8226 leukemia; 2.11% [8.25 µM] (active) in the test on OVCAR-8 ovarian; -95% [8.25 µM] (active) in the test with OVCAR-5 ovarian; -66.9% [8.25 µM] (active) with OVCAR-4 ovarian; 33.1% [8.25 µM] with SK-OV-3 ovarian. Also, the growth in the test with IGROV1 ovarian is -69.9% [8.25 µM] (active); in the test on OVCAR-3 ovarian, -66.3% [8.25 µM] (active); in the test with HS 578T breast, -22.1% [8.25 µM] (active); in the test with NCI/ADR-RES ovarian, -5.37% [8.25 µM] (active); in the test on T-47D breast, -4.16% [8.25 µM] (active); in the test with BT-549 breast it was -55.9% [8.25 µM] (active). The growth with MDA-MB-435 melanoma was -57.3% [8.25 µM] (active); in the test with MCF7 breast, -7.64% [8.25 µM] (active); in the test with HCT-116 colon, -30.7% [8.25 µM] (active); in the test on KM12 colon, -34.2% [8.25 µM] (active).

`COc1cc(-c2ccc(-c3ccc(C(=N)N)cc3)s2)cc(OC)c1OC`: the growth in the test with SR leukemia is 5.38% (active); in the test on RPMI-8226 leukemia it was -22.6% (active); in the test with OVCAR-8 ovarian it was 70.7%; with OVCAR-5 ovarian, 83%; in the test with OVCAR-4 ovarian, 54%; with SK-OV-3 ovarian, 77.9%. Also, the growth in the test with IGROV1 ovarian is 62.6%; with OVCAR-3 ovarian, 46%; in the test with HS 578T breast it was 34.7%; with T-47D breast, 55.2%; in the test with BT-549 breast it was 86.3%; with MDA-MB-435 melanoma, 40.4%. Also, the growth with SW-620 colon was 20.9%; with MCF7 breast it was 13.6%; in the test on HCT-116 colon it was 15%; in the test with HCC-2998 colon, -19.6% (active); with KM12 colon, 23.4%.

As for `O=C1C(Cl)=C(Nc2ccccc2)C(=O)c2ccccc21`, the growth in the test on SR leukemia is -21% (active); in the test with RPMI-8226 leukemia, -7.02% (active); in the test with OVCAR-8 ovarian, -32.1% (active); with OVCAR-5 ovarian, 75.7%; in the test with OVCAR-4 ovarian, -96.9% (active); with SK-OV-3 ovarian, 75.1%. Besides, the growth in the test with IGROV1 ovarian was -77.6% (active); in the test on OVCAR-3 ovarian, -96.7% (active); in the test with HS 578T breast, 54%; with NCI/ADR-RES ovarian it was -15.2% (active); in the test on BT-549 breast it was -94.7% (active); in the test on MDA-MB-435 melanoma it was -97.7% (active). Also, the growth was -72% (active) with SW-620 colon; -58% (active) in the test with MCF7 breast; -96.2% (active) in the test on HCT-116 colon; -15.6% (active) in the test on HCC-2998 colon; 46.9% in the test with KM12 colon.
